Only a selection was taken, and hits are over-represented in it overall.
RXFP1 antagonist: RXFP1 (human) relaxin receptor antagonism; AID 1259400; HEK293-RXFP1, relaxin-stimulated cAMP HTRF, 30 min; stronger effect = lower value; activity change, negative = inhibition, % at 57.5 µM; 0.59% of 350,000 active;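 active = activity change of -60% or lower, but not beyond a set lower limit; inconclusive = change between -60% and -40%, or beyond the set limit; inactive = change above -40%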; note: % is set by controls: 0 for no effect and ±100 for the full control effect
Target sequence (Q9HBX9 whole entry, looked up): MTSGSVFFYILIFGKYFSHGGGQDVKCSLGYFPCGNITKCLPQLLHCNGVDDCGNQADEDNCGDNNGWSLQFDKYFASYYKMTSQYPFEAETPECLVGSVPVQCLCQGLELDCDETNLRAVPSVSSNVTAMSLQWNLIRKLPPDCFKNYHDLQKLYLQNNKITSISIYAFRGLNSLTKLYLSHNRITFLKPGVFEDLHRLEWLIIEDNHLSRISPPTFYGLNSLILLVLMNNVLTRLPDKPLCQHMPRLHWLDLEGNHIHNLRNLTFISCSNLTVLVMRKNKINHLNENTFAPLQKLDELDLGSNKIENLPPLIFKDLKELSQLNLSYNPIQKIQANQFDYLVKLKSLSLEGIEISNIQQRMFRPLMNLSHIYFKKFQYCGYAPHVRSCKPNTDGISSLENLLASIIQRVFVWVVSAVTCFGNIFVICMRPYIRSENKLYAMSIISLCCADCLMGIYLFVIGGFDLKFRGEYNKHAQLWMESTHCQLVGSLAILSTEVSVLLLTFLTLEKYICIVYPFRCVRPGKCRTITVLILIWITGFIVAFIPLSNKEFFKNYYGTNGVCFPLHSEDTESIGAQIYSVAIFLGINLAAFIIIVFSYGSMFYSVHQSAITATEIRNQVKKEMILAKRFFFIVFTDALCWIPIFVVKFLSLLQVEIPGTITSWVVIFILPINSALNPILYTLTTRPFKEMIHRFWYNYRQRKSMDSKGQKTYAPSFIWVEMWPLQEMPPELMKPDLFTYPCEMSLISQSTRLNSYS
PTHR1 agonist: activates the human parathyroid hormone receptor PTHR1; AID 743266; HEK293 GP2 PTHR1 cells, GloSensor cAMP luminescence, 1 h; 0.075% of 410,000 active; Potency, µM (doses to about 115 µM), without a hit: at the top dose activation, usual class: activators; Q03431; note: potency is the fitted concentration of half-maximal effect; nearly all actives have a fitted effect of over 55% in size
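HEK-293-derived GP2 cells expressing PTHR1 and a GloSensor cAMP reporter, 3,000/well, plated overnight, given luciferin plus IBMX (each 0.5 mM as added) for 1 h at 37 °C, then compound for 1 h at 37 °C. Luminescence was read after 15 min at room temperature.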
RXFP1 ag: activates the human relaxin receptor RXFP1; 0.3% of 370,000 active; AID 2676; Q9HBX9; Potency, µM (highest dose often 57.5 µM), inactives show top-dose activation, actives largely listed as activators; HEK293T-RXFP1 cAMP TR-FRET, 30 min; response scale: percent of porcine relaxin response, buffer zero; note: potency is the fitted concentration of half-maximal effect; % is set by controls: 0 for no effect and ±100 for the full control effect; nearly all actives have a fitted effect of over 60% in size
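cAMP rise read by TR-FRET after 30 min, 37C compound exposure (up to 58 uM) in RXFP1-transfected HEK293 cells with Ro 20174 present. EC50 from Hill-equation fits, with 29 nM porcine relaxin as 100% and buffer as basal.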
TCR activator: activates T cell receptor signaling; AID 504894; Potency, µM (doses to about 9.22 µM), for inactives: at the highest dose activation of IL-2 secretion, actives largely listed as activators; 330,000 tested, under 10 active; primary human leukocytes, anti-CD3, IL-2 HTRF, 48 h; note: % of control where 0% means no effect
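HTRF read-out of IL-2 secretion: europium cryptate donor excited at 320nm, d2 acceptor emission at 665nm. Cells were primary human leukocytes incubated 48 hr with compounds and a-CD3 beads, supplying TCR signal only.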
NPSR antagonist: blocks cAMP signaling of the human neuropeptide S receptor; Potency, µM (top dose mostly 38.3 µM), for inactives: at the highest dose activity change, negative = inhibition, actives largely listed as inhibitors; 1% of 220,000 active; Q6W5P4; CHO-NPSR cells, cAMP TR-FRET, antagonist mode; AID 1461; note: potency is the fitted concentration of half-maximal effect; % is set by controls: 0 for no effect and ±100 for the full control effect; nearly all actives have a fitted effect of over 50% in size
TSHR antagonist: blocks TSH signaling through the human TSH receptor | AID 504810 | 0.2% of 330,000 active | TSHR-expressing cells, TSH-stimulated cAMP HTRF, 2 h; stronger effect = lower value | P16473 | activity change, negative = inhibition, % at 11.5 µM;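 active = activity change below a set negative limit, meaning inhibition stronger than a set level, cut at about -70% in these data; inconclusive = activity change between two set negative limits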; note: % is set by controls: 0 for no effect and ±100 for the full control effect
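Inhibition of cAMP made by TSHR-expressing cells under TSH stimulation (4nM final, EC80; 2 h, 37 deg C) is quantified with a one-step lysis HTRF kit, anti-cAMP cryptate versus cAMP-d2.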
* = called active by the depositor; i = inactive; ? = inconclusive; / = no result given; [ ] = another dose, or the depositor's remark. Unless noted, calls come from the whole dose curve; as a rule, active = well fitted curve in the direction sought with a large enough effect; inconclusive = small, poorly fitted or top-dose-only effect, or another doubt; inactive = no such curve, though single readings can be large; an effect the other way counts as inactive or inconclusive.

SMILES	RXFP1 antagonist	PTHR1 agonist	RXFP1 ag	TCR activator	NPSR antagonist	TSHR antagonist
CCOC(=O)[C@H](CCc1ccccc1)N[C@@H](C)C(=O)N(CC(=O)O)C1Cc2ccccc2C1	-5	/	/	/	/	/
CCN(CC)CCN(C(=O)c1ccc(S(=O)(=O)N2CCCCC2)cc1)c1nc2cc3c(cc2s1)OCO3	4	-11%	-1%	11%	10µM*	-17
C=CCNC(=O)/C(C#N)=C/c1cc(Br)ccc1OC	-68*	-13%	2%	-1%	-16%	-9
CC1=C(C(N)=O)C(c2cccc(C)c2)n2nc(-c3ccc(Cl)cc3)nc2N1 (centres undefined)	-62*	-12%	1%	/	/	/
OCCCNCc1ccc(N(c2ccccc2)c2ccccc2)cc1	-69*	i	0%	2%	/	2
COc1ccc2c(c1)CC(N1CCN(C)CC1)c1cc(OC)ccc1S2 (centres undefined)	-115*	i	/	-2%	/	/
Cc1cc2c(cc1S(=O)(=O)CCC(=O)N1CCN(c3ccccc3)CC1)OCC(=O)N2	/	i	-4%	/	/	/
Clc1cccc(-n2ncc3c(NC4CCCCC4)ncnc32)c1	-70*	i	9%	/	/	/
COc1ccc(Oc2c(Cl)cnn(-c3ccc(F)cc3)c2=O)cc1	0	-15%	3%	-7%	?	-7
O=[N+]([O-])c1ccc(/C=N/Nc2nc(N3CCCCC3)nc(N3CCCCC3)n2)cc1	3	i	-1%	-4%	?	-5
CCOc1cc(/C=N/Nc2cccc(C(=O)O)c2)ccc1OC(=O)c1ccccc1	-75*	-23%	1%	7%	-31%	-9
CN1CCN(C2=CC3=CC(=C(C#N)C#N)CCC3CC2)CC1 (centres undefined)	-16	-1%	0%	8%	-48%	-93*
CCN(CC)C(=S)NC(=O)c1ccc(OC)c(Br)c1	-7	-72%	1%	1%[46.1 µM]	11%	14
CCOc1ccc(S(=O)(=O)N(C(=O)c2ccco2)c2cc3sc(=O)oc3c3ccccc23)cc1	-68*	i	6%	-4%	-27%	2
COc1ccc(S(=O)(=O)N2CCC(C)CC2)cc1OC	11	-13%	-2%	1%	/	6
O=C(Nc1ccccc1N1CCN(C(=O)c2ccccc2)CC1)c1cc2ccccc2o1	0	-3%[57.5 µM]	2%	-5%	4µM*	-5
CN(CCCNC(=O)c1cc2c(=O)n(C)c3ccccc3c2s1)Cc1ccccc1	-21	i	8%	/	/	/
CN(C)CCC(=O)N1C/C(=C/c2ccccc2)C(=O)/C(=C\c2ccccc2)C1	-114*	-94%	/	4%	/	/
O=C(NCC(O)CO)c1c(I)c(C(=O)NCC(O)CO)c(I)c(N(CCO)C(=O)CO)c1I (centres undefined)	4	/	/	/	/	/
CCOC(=O)c1sc2nc(CC(=O)OC)nc(NCCN3CCOCC3)c2c1C	/	i	1%	-3%	-13%[46.1 µM]	-8
COc1cccc(/C=N/NC(=O)Cn2cnc3c2c(=O)n(C)c(=O)n3C)c1OC	-4	i	18µM*	-2%	23%	20
CC(C)(C)C(=O)OCOP(=O)(COCCn1cnc2c(N)ncnc21)OCOC(=O)C(C)(C)C	19	/	/	/	/	/
O=C(NCCC1=CCCCC1)C1CCN(S(=O)(=O)c2cccc3cccnc23)CC1	/	i	-2%	-5%	-5%[46.1 µM]	-4
Cc1ccc(C(=O)O)cc1N1C(=O)c2cccc3c([N+](=O)[O-])ccc(c23)C1=O	/	-95%	3%	-9%	/	-73*
NC1=NC(=O)/C(=C/c2ccccc2OCC(=O)Nc2ccc(F)cc2)S1	2	i	/	1%[46.1 µM]	/	10
SMILES	RXFP1 antagonist	PTHR1 agonist	RXFP1 ag	TCR activator	NPSR antagonist	TSHR antagonist
O=S(=O)(c1ccc2c(c1)C(=NO)c1cc(S(=O)(=O)N3CCCCC3)ccc1-2)N1CCCCC1	-10	-9%	2%	6%	2µM*	-29
CCc1ccccc1NC(=O)c1ccc(F)c(S(=O)(=O)N2CCN(c3ccccc3OC)CC2)c1	0	-31%	-1%	/	/	/
O=[N+]([O-])c1cccc2ccc(/C=C/c3ccc(Cl)cc3)nc12	/	i	0%	0%[46.1 µM]	?	1
O=C(CSc1nncs1)N1c2ccccc2Sc2ccccc21	-5	28%[57.5 µM]	0%	1%	15%[7.67 µM]	-71*
CCc1nn(CC(=O)NCCOC)c(=O)c2cc3cc(F)ccc3n12	-2	i	12%	/	/	/
C=CCSC(=C(C#N)C#N)c1cc2c([nH]1)CCCC2	-22	-28%[57.5 µM]	1%	2%	13µM*	-26
Cc1ccc(S(=O)(=O)CCC(=O)c2cccc([N+](=O)[O-])c2)cc1	?	i	0%	/	/	-105*
CC(C)c1nnc(NC(=O)CCC(=O)N2CCN(c3ccc(Cl)cc3)CC2)s1	-67*	-1%	-1%	-5%	/	8
CN(N=O)C(=O)N[C@@H]1[C@@H](O)[C@H](O)[C@@H](CO)O[C@@H]1O	8	/	/	/	/	/
Cc1cccc(CS(=O)(=O)c2ncc(Cl)c(C(=O)Nc3c(C)cccc3C)n2)c1	-96*	-23%	1%	-3%	/	?
Cc1ccc(NC(=O)N2CCc3c([nH]c4ccccc34)C2c2ccccc2F)c(Cl)c1 (centres undefined)	?	?	2%	/	/	/
O=C(CC1SC(=O)N(c2ccccc2)C1=O)Nc1ccc(Cl)cc1 (centres undefined)	-70*	i	1%	0%	-1%[7.67 µM]	0
CC(C)CC(=O)N1CCN(c2ccc(NC(=O)c3ccco3)cc2)CC1	-11	-9%	1%	0%	/	-11
Cc1cc(N=NC(=O)c2ccccc2O)c2ccccc2c1O	-11	-34%	1%	-1%	-17%	-72*
CC(C)CN=Cc1c(O)c([N+](=O)[O-])cc2oc3c(c12)CCCC3	-26	i	-1%	1%[46.1 µM]	?	-85*
CC(=O)[C@@]1(O)CC[C@H]2[C@@H]3CCC4=CC(=O)CC[C@]4(C)[C@H]3CC[C@@]21C	2	i	0%	-6%	-16%	-4
COc1ccc(N=C2NC(=O)/C(=C/c3ccco3)S2)cc1	-10	-2%	-1%	4%	-8%	3
CCC(=O)NC1=C(NC(C)c2ccccc2)C(=O)c2ccccc2C1=O (centres undefined)	7	-23%	-1%	8%	-22%[46.1 µM]	-20
CCS(=O)(=O)c1ncc(Cl)c(C(=O)Nc2ccc(S(=O)(=O)N(C)c3ccccc3)cc2)n1	?	-22%	4%	-5%	/	-92*
Cc1cc(C)cc(NC(=O)Nc2ccc3c(c2)N(C)C(=O)CS3)c1	/	-58%	-2%	-1%	-25%[46.1 µM]	-23
Cc1cc(C)cc(NC(=O)CN2CCc3cc4c(cc3C2C)OCCCO4)c1 (centres undefined)	-62*	-6%	1%	-8%	/	21
CCOc1ccc(C(=O)c2cn(CC(=O)Nc3ccc(F)c(F)c3)c3cc4c(cc3c2=O)OCCO4)cc1	/	-15%	26%	/	/	/
